# Many of the other results were omitted from the sample, so hits are more common in it than they were.
# PKM2 act: PKM2 (human) enzyme activation; P14618; hit rate 0.34% among 260,000; Potency, µM (titrated, usually from 57.5 µM), usual class: activators; AID 1631; purified PKM2, Kinase-Glo ATP luminescence, activation; response scale: 0% is enzyme alone, no compound; note: nearly all actives have a fitted effect of over 55% in size
#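 Kinase-Glo luminescence reports ATP generated from ADP (0.1 mM) and PEP (0.5 mM) by purified hPK-M2 after 1 h at room temperature, pH 7.2 imidazole buffer; intermediate enzyme activity allows detecting inhibitors and activators.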
# BLM helicase inh: inhibitors of human Bloom syndrome helicase BLM | P54132 | recombinant BLM DNA unwinding, fluorescence dequenching | Potency, µM (titrated, usually from 56.1 µM), usual class: inhibitors | hit rate 0.2% among 350,000 | AID 2528; note: nearly all actives have a fitted effect of over 35% in size
# Target sequence (P54132 whole entry, looked up): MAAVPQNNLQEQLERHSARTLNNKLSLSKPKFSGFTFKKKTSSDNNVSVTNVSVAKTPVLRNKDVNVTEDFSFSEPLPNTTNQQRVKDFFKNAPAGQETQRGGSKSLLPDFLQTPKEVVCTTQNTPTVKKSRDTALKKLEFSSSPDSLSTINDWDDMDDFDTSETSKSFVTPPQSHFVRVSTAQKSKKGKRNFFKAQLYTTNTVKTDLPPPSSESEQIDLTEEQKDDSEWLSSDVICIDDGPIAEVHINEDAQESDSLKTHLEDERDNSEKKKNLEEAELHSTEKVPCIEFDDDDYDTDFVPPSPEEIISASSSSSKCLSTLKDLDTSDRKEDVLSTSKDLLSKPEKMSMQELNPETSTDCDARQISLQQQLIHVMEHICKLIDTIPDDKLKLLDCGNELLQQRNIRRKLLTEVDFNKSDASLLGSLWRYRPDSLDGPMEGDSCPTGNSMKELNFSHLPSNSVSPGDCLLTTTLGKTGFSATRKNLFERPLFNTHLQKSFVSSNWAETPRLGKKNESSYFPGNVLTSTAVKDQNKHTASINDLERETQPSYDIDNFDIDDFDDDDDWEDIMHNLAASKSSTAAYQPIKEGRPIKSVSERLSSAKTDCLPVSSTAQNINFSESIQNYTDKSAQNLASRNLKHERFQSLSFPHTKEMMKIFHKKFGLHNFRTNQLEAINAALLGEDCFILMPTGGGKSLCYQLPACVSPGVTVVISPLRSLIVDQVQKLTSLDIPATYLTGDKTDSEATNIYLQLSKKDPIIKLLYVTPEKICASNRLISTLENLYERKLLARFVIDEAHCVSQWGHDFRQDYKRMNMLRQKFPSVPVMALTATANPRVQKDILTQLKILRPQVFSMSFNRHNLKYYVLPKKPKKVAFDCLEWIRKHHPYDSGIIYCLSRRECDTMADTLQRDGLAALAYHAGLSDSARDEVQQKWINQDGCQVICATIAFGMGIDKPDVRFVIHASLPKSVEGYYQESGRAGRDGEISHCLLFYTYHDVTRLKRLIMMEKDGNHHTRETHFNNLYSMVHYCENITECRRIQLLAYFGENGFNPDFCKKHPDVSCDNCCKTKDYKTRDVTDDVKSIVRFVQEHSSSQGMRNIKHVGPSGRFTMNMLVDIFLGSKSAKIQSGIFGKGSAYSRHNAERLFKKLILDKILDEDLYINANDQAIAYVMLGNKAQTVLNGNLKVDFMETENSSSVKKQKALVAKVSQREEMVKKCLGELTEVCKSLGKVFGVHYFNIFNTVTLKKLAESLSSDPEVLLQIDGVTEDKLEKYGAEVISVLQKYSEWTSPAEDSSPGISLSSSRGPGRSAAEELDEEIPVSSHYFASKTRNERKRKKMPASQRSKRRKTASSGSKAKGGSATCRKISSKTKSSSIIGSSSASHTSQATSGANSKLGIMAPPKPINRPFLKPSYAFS
# APEX1 inh: blocks human APE1 abasic DNA cleavage; Potency, µM (titrated, usually from 65.8 µM), usual class: inhibitors; hit rate 0.35% among 350,000; recombinant APE1, TAMRA/BHQ-2 abasic DNA cleavage fluorescence; note: nearly all actives have a fitted effect of over 55% in size
#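 APE1 at 0.75 nM preincubated 15 min at room temperature with compound. Reaction then started with 50 nM double-stranded THF-abasic substrate labelled with TAMRA/BHQ-2, and 525/598 nm fluorescence read kinetically. Activity taken as third-minus-first read difference, normalized to DMSO and NSC13755 controls.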
# KDM4E inh: inhibitors of human JMJD2E histone demethylase; hit rate 1.6% among 230,000; Potency, µM (highest dose often 57.1 µM), usual class: inhibitors; JMJD2E catalytic domain, FDH-coupled NADH fluorescence (FDH is formaldehyde dehydrogenase); note: nearly all actives have a fitted effect of over 50% in size
# RECQ1 inh: blocks DNA unwinding by human RECQ1 | hit rate 0.54% among 240,000 | AID 2549 | RECQ1 DNA unwinding, red fluorescence kinetic read | Potency, µM (top dose mostly 57.3 µM), hits mostly inhibitors; note: nearly all actives have a fitted effect of over 30% in size
#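 RECQ1T1 50 nM; forked duplex (20 bp + 30-nt ss tails) 200 nM, ATP 2 mM final; pH 8.0, 2 mM MgCl2, 2.5 ug/ml poly(dI-dC); 15 min compound preincubation; discontinuous kinetic read over 2 h at RT.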
# A number is an active result; - = inactive; ? = inconclusive; . = not tested or not shown; ! = not active in a repeat; [ ] = dose if it differs, or a comment. Unless noted, calls come from the whole dose curve; as a rule, active = well fitted curve in the direction sought with a large enough effect; inconclusive = small, poorly fitted or top-dose-only effect, or another doubt; inactive = no such curve, though single readings can be large; an effect the other way counts as inactive or inconclusive.
SMILES,PKM2 act,BLM helicase inh,APEX1 inh,KDM4E inh,RECQ1 inh
NS(=O)(=O)c1cc2c(cc1Cl)N[C@@H](CC1CCCC1)NS2(=O)=O,.,-,.,-,-
Cc1ccccc1OCCn1nc(C(=O)O)c2ccccc2c1=O,-,-,-,-,-
CC(C)(c1cc(Br)c(O)c(Br)c1)c1cc(Br)c(O)c(Br)c1,.,.,-,.,22.4µM!
CCOc1cc(C2C3=C(CCCC3=O)NC3=C2C(=O)CCC3)ccc1OCCO,-,-,-,31.6µM,-
CCCOc1ccc(OCCn2nc(C(=O)O)c3ccccc3c2=O)cc1,31.6µM,-,-,-,-
CCN(CC)S(=O)(=O)c1ccc2c(c1)nc(SCc1nc3ccsc3c(=O)[nH]1)n2CC,13µM,-,-,-,-
COc1ccc([C@@H]2CC(=O)c3c(O)cc(O[C@@H]4O[C@H](CO[C@@H]5O[C@@H](C)[C@H](O)[C@@H](O)[C@H]5O)[C@@H](O)[C@H](O)[C@H]4O)cc3O2)cc1,.,-,-,.,-
Cc1nc(-c2coc3c(O)c(O)ccc3c2=O)cs1,.,-,?,7.1µM,-
CCC1(C)NC(=O)N(CC(=O)Nc2sc3c(c2C(=O)OC)CCCCC3)C1=O (stereo not drawn),-,-,-,-,-
CCOc1ccc(C=NNc2ccc(S(=O)(=O)Nc3ccccc3C(=O)O)cc2[N+](=O)[O-])cc1OC,.,.,16.8µM,.,.
Nc1sc2c(c1C(=O)NC1CCS(=O)(=O)C1)CCCC2 (stereo not drawn),-,-,-,28µM,-
O=C(C[n+]1ccc(C(=O)N/N=C/c2ccc(OCc3ccccc3)cc2)cc1)c1ccccc1,-,35µM,?,28µM,-
O=C(Cc1cc(=O)[nH][nH]1)N/N=C/c1cccc(Cl)c1Cl,-,-,-,3.98µM!,-
CCOc1ccc(NC(=O)c2cccc(-n3cccc3)c2)cc1S(=O)(=O)N1CCOCC1,.,.,1.34µM,.,.
O=C1CC(c2ccco2)CC(O)=C1C=NCC1CCNCC1 (stereo not drawn),-,-,32µM,10µM,-
CCOC(=O)N1CCN(Cc2ccc(O)c3ncccc23)CC1,-,-,-,13µM,-
Cc1ccc(/C=C/C2=Cc3c(sc(NC(=O)CSc4n[nH]c(N)n4)c3C#N)C(C)(C)C2)o1,4.5µM,?,-,-,20µM
CC1=C(/C=C/C(C)=C/C=C/C(C)=C/C(=O)Nc2ccc(O)cc2)C(C)(C)CCC1,-,-,-,20µM!,-
Cc1ccc(N=C2NC(=O)S/C2=C\c2ccco2)cc1,-,22.4µM,-,-,-
NC(=O)CCC1NC(=O)C(Cc2ccccc2)NC(=O)C(Cc2ccc(O)cc2)NC(=O)CCSSCC(C(=O)N2CCCC2C(=O)NC(CCCN=C(N)N)C(=O)NCC(N)=O)NC(=O)C(CC(N)=O)NC1=O (stereo not drawn),.,-,.,.,.
Oc1ccccc1/C=N/NC(=S)NC1CC2CCC1C2 (stereo not drawn),-,-,-,25.1µM,-
CO[C@@H]1COC(=O)[C@@H](CCSC)NC(=O)C/C=C\[C@@H](C)COC(=O)[C@H](C)NC(=O)C/C=C\[C@H]1C,.,-[12.4 µM],-[12.4 µM],.,-[11.5 µM]
Cc1cccc(NC(=O)CN2C(=O)S/C(=C\c3cc(C)n(C)c3C)C2=O)c1,-,-,-,-,-
CC[C@H](C)[C@H](N)C(=O)N[C@H](C(=O)N[C@@H](CO)C(=O)N[C@@H](C)C(=O)N[C@H](C(=O)N[C@H](C(=O)NCC(=O)N[C@H](C(=O)N[C@@H](CC(C)C)C(=O)O)[C@@H](C)CC)C(C)C)C(C)C)[C@@H](C)CC,.,-,-,.,-
NC(=O)C1CCN(c2nc(-c3ccccc3Cl)cs2)CC1,.,.,-,.,.
COc1ccc(-c2cn3nc(N4CCC(C(=O)Nc5cc(Cl)ccc5C)CC4)sc3n2)cc1,.,-,.,.,.
COc1ccc(CCNC(=O)c2cc3c(s2)-c2c(C)cccc2OC3)c(OC)c1,.,-,.,.,.
C=CCNC(=S)/C(=C(/[O-])c1ccc([N+](=O)[O-])cc1)[n+]1ccccc1,-,-,-,22µM,-
C[C@@](Cc1ccc(O)c(O)c1)(NN)C(=O)O,-,-,-,3.5µM!,-
Cc1cc(C)c2nc(NNC(=O)c3ccc(S(=O)(=O)N4CCc5ccccc5C4)cc3)sc2c1,-,-,-,-,-
